Assay outcomes from PubChem BioAssay.
Shown are actives, neighbours in structure and some others; about 2.3% of the full set was active somewhere.
Rtt109 HAT inh: C. albicans Rtt109 histone acetyltransferase inhibition; Q5AAJ8; purified Rtt109/Vps75, ThioGlo CoA-SH fluorescence, 4 h; inhibition, % at 34.9 µM; hit rate 0.16% among 330,000;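 active = inhibition of at least 50% in every replicate; inconclusive = best replicate reaches 50% inhibition but some replicates fall short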
Target sequence (Q5AAJ8 whole entry, looked up): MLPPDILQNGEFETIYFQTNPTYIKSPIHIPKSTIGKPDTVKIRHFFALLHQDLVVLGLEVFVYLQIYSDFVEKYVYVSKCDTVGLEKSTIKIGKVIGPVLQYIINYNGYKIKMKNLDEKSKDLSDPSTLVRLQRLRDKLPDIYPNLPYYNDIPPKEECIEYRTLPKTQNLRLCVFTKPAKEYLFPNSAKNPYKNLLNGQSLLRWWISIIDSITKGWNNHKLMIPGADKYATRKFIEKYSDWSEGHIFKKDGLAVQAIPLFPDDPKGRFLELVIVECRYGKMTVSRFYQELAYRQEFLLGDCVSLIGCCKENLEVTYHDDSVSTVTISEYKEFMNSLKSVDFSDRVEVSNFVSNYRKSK
PDI turbidity: inhibitors of human protein disulfide isomerase | P07237 | PDI insulin aggregation turbidity, A650, 90 min | inhibition, % at 10 µM | hit rate 0.052% among 350,000;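 active = mean inhibition across replicates of 30% or more, whatever share of single replicates reach that level; inconclusive = mean inhibition below 30% while every single replicate reaches 30%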
ERp5 inh: blocks human ERp5 reductase activity on insulin. Q15084. ERp5 insulin aggregation, absorbance 650 nm, 90 min. inhibition, % at 9.99 µM. hit rate 0.05% among 350,000. AID 651711;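 active = mean replicate inhibition above about 25%, with every replicate also reaching it, limit read from the data, passing the limit was not always enough; inconclusive = only one of those two criteria met; inactive = neither criterion met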
SIRT5 inh: sirtuin-5 (human) deacylase inhibition; inhibition, % at 15 µM; hit rate 1.1% among 330,000; AID 652115; Purified SirT5, succinyl-peptide AMC, trypsin-coupled fluorescence; in the data active = inhibition above about 15%; inconclusive = no clear call, values can overlap the other calls
Target sequence (Q9NXA8 whole entry, looked up): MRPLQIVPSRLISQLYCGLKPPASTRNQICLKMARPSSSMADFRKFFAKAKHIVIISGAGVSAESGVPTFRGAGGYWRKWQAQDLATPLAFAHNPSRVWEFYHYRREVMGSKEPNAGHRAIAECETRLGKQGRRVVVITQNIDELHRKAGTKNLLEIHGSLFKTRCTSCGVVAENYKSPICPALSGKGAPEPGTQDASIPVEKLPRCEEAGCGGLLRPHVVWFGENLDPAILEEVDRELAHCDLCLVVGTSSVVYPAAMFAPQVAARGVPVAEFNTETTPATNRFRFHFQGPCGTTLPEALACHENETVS
DENV2 CPE rescue: inhibitors of DENV2 cytopathic effect; DENV2-infected cells, cytopathic effect rescue, plate reader; hit rate 1.7% among 350,000; AID 651640; CPE inhibition, % at 9.99 µM; in the data active = CPE inhibition above about 20%, passing the limit was not always enough; inconclusive = no clear call, values can overlap the other calls; tested in BHK-21 cells;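 note: 0% = median of neutral control wells and 100% = median of positive control wells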
* hit, by the source's call; ? = inconclusive; · = no result shown; ! = a repeat was not active.

SMILES	Rtt109 HAT inh	PDI turbidity	ERp5 inh	SIRT5 inh	DENV2 CPE rescue
CC(=O)N1[C@@H]2c3ccc(C4=CCCCC4)c(=O)n3C[C@H]1[C@H](CO)[C@H]2C(=O)N[C@@H](C)c1ccccc1	·	·	0.5	-15.5	-1.4
O=C(C[C@H]1C=C[C@@H](NS(=O)(=O)c2ccccc2)[C@H](CO)O1)NCc1ccc(Cl)c(Cl)c1	·	·	3.1	-2.7	-0.5
CCN1C[C@@H](C)[C@H](OC)CN(C)C(=O)c2cc(NC(=O)c3ccno3)ccc2OC[C@H]1C	·	·	6.1	9.2	20.0*
COc1ccc(CN(C)C[C@@H]2OCCCC[C@@H](C)Oc3ccc(NC(=O)Nc4ccc(F)cc4)cc3C(=O)N([C@H](C)CO)C[C@H]2C)cc1	·	·	-4.5	9.4	0.3
Cc1ccc(S(=O)(=O)NCC(c2ccco2)S(=O)(=O)c2ccccc2)cc1 (configuration not stated)	-1.1	2.4	-6.2	-2.0	-7.0
O=C(Cc1ccccn1)NCC[C@@H]1CC[C@H](NC(=O)c2ccccc2F)[C@@H](CO)O1	·	·	3.8	2.6	2.4
C[C@H](CO)N1C[C@H](C)[C@H](CN(C)S(=O)(=O)c2ccccc2)Oc2c(NC(=O)c3nc4ccccc4s3)cccc2C1=O	·	·	-4.2	5.5	-13.8
Nc1[nH]c(C(=O)c2ccccc2)c(-c2cc(F)ccc2Br)c1C(=O)NCCc1c[nH]c2ccccc12	·	·	0.8	0.6	28.8*
CCCN(C)C[C@@H]1Oc2cc(C#Cc3ccncc3)ccc2S(=O)(=O)N([C@H](C)CO)C[C@@H]1C	·	·	12.2	-2.6	-7.3
C[C@@H]1CN([C@@H](C)CO)C(=O)c2cc(NC(=O)Nc3ccc(F)cc3)ccc2O[C@H]1CN(C)C	·	·	1.9	0.4	26.6*
Cc1noc(C)c1S(=O)(=O)N(C)C[C@@H]1Oc2ccc(NS(C)(=O)=O)cc2C(=O)N([C@@H](C)CO)C[C@@H]1C	·	·	-3.7	-11.8	7.3
CC(C)NC(=O)Nc1ccc2c(c1)CC(=O)N([C@@H](C)CO)C[C@@H](C)[C@H](CN(C)Cc1ccc(-c3ccccc3)cc1)O2	·	·	2.6	2.4	29.7*
NCC[C@@H]1CC[C@H](NC(=O)C2CC2)[C@@H](CO)O1	·	·	-0.4	-1.2	-2.8
COc1ccc(NC(=O)Nc2ccc3c(c2)CC(=O)N([C@H](C)CO)C[C@H](C)[C@@H](CN(C)S(=O)(=O)c2ccc(OC)cc2)O3)cc1	·	·	-3.3	3.7	69.6*
O=C(Cn1cnc2c(NCc3ccccc3)ncnc21)NCC1CCCO1 (configuration not stated)	2.8	-1.4	2.4	-2.0	74.6*
COc1ccc(S(=O)(=O)N(C)C[C@@H]2Oc3ccc(NC(=O)Nc4ccc5c(c4)OCO5)cc3CC(=O)N([C@@H](C)CO)C[C@H]2C)cc1	·	·	12.4	8.5	31.0*
CCOc1ccc(NC(=O)CC2C(=O)N(c3ccc(OC)cc3)C(=O)N2CCc2cccs2)cc1 (configuration not stated)	11.5	-0.7	5.3	·	96.3*
CN(C)S(=O)(=O)c1ccc(C(=O)Nc2ccccc2[N+](=O)[O-])cc1	-6.0	-1.2	-0.2	·	-3.7
CCc1c(C)nc2ccc(Br)cc2c1SCCC#N	-3.0	5.0	-0.4	112.4*	-0.7
COc1ccc(NC(=O)Nc2ccc3c(c2)C(=O)N([C@@H](C)CO)C[C@@H](C)[C@H](CN(C)C(=O)C2CCCCC2)OCCCC[C@@H](C)O3)cc1	·	·	11.9	0.6	21.8*
C[C@H](CO)N1C[C@H](C)[C@@H](CN(C)C(=O)Nc2cccc3ccccc23)Oc2ccc(NC(=O)CCN3CCOCC3)cc2CC1=O	·	·	2.9	3.3	9.1
COc1cccc(NC(=O)N[C@@H]2C=C[C@H](CC(=O)Nc3ccc(-c4ccccc4)cc3)O[C@@H]2CO)c1	·	·	1.1	9.1	-5.4
C[C@@H]1CN([C@@H](C)CO)C(=O)Cc2cc(NS(=O)(=O)c3ccccc3)ccc2O[C@H]1CN(C)Cc1ccc(C(F)(F)F)cc1	·	·	2.0	0.7	3.2
Cc1noc(C)c1NC(=O)N(C)C[C@@H]1Oc2ccc(NC(=O)NC(C)C)cc2C(=O)N([C@@H](C)CO)C[C@H]1C	·	·	1.8	-2.3	44.8*
C/C=C/c1ccc([C@@H]2[C@@H](CO)N(C(=O)c3cnccn3)C23CN(C(=O)C2CC2)C3)cc1	·	·	-1.8	-1.2	-6.8
SMILES	Rtt109 HAT inh	PDI turbidity	ERp5 inh	SIRT5 inh	DENV2 CPE rescue
Cc1cccc(Nc2ncnc3onc(-c4ccc(F)cc4)c23)c1C	0.5	-5.8	-2.4	16.1*	15.8
O=C(NNS(=O)(=O)c1ccc(F)cc1)c1cccc(O)c1	0.7	3.1	1.5	17.0*	6.0
O=C(N[C@H]1CC[C@H](CC(=O)N2CCCCC2)O[C@@H]1CO)c1ccccn1	·	·	-1.2	-2.2	28.0*
CCCN1CCN(C(=O)c2ccc3nc(CC)c(CC)nc3c2)CC1	6.9	-19.6	3.7	20.3*	-1.3
Cc1ccc(S(=O)(=O)Nc2ccc3c(c2)C(=O)N([C@@H](C)CO)C[C@H](C)[C@@H](CN(C)C)OCCCC[C@H](C)O3)cc1	·	·	2.5	-1.4	4.7
Cc1ccccc1C(=O)Nc1sc(C)c(C)c1C(=O)c1ccccc1	2.4	-0.1	·	·	·
COCC#Cc1ccc2c(c1)O[C@@H](CN(C)C(=O)C1CC1)[C@@H](C)CN([C@@H](C)CO)S2(=O)=O	·	·	0.4	4.7	-1.3
O=C(c1ccccc1)N1CCN(C(=O)c2ccccc2)CC1	-1.4	1.3	·	·	·
COc1ccc(CN(C)C[C@@H]2OCCCC[C@H](C)Oc3ccc(NS(=O)(=O)c4ccc(C)cc4)cc3C(=O)N([C@@H](C)CO)C[C@@H]2C)cc1	·	·	-1.2	4.6	-5.1
C[C@@H]1CN([C@H](C)CO)C(=O)c2cc(NC(=O)Nc3ccc(F)cc3)ccc2O[C@@H](C)CCCCO[C@H]1CN(C)C	·	·	-2.7	-1.6	41.8*
CC(C)NC(=O)Nc1cccc2c1O[C@H](CN(C)C(=O)Nc1ccccc1)[C@H](C)CN([C@H](C)CO)C2=O	·	·	-0.1	-0.2	42.4*
COc1ccc(NC(=O)N(C)C[C@H]2OCCCC[C@@H](C)Oc3ccc(NC(=O)CCC(F)(F)F)cc3C(=O)N([C@H](C)CO)C[C@H]2C)cc1	·	·	-3.9	6.4	-3.2
O=C(c1cccnc1)N1CC(=O)N2[C@H](C1)[C@@H](c1ccc(-c3ccccc3F)cc1)[C@@H]2CO	·	·	-1.2	-1.9	34.7*
CCCNC(=O)N1CC2(CN(S(=O)(=O)c3ccccc3)C2)c2c(n(C)c3cc(OC)ccc23)[C@H]1CO	·	·	-11.3	-2.6	-3.7
O=C(c1ccc(F)cc1)N1CC(=O)N2[C@H](CO)[C@H](c3ccc(C#CC4CCCCC4)cc3)[C@H]2C1	·	·	-0.1	1.5	?
O=C(CN1C(=O)/C(=C/c2ccco2)SC1=S)Nc1ccc(C(=O)O)c(O)c1	0.8	2.6	-5.1	62.0*	0.6
COc1ccc(C#Cc2ccc([C@@H]3[C@@H](CO)N4CCCCN(S(=O)(=O)c5ccccc5)C[C@@H]34)cc2)cc1	·	·	-2.5	2.1	31.7*
